The record followed here is PubChem BioAssay (NCI).

The assay has as its system HL-60(TB) leukemia. The assay can be described thus: NCI-60 one-dose screen, 48 h (100 = growth as untreated, 0 = no growth, -100 = all killed). As to conditions: 10 µM unless noted.

The panel holds about 83,000 compounds, 20% with a hit somewhere; the sample as a whole holds those more often.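 Percent growth is the endpoint: 0 to 100 indicates growth inhibition (40 means 60% inhibition), 0 means no net growth, and negative values indicate cell death.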 Values without a mark were called inactive. Calls of active or inactive are those of the source. The calls were made as follows: active = growth percent below 10; inactive = the rest.

For the compound `COc1ccc(-c2nnc(COc3ccc(C(=O)/C=C/c4ccco4)cc3)o2)cc1`, the growth is 79.7%. Turning to `COc1cc(CCC[P+](c2ccccc2)(c2ccccc2)c2ccccc2)c(OC)c2c1OCO2`, the growth is 13.6%. Under `CN(C)c1ccc(/C=C(\C#N)c2cc3ccccc3n2C)cc1` stands 2.69% (active); under `COc1ccc(C(c2cc(OC)c(OC)c(OC)c2)n2cncn2)cc1O` (stereo unspecified), -32.5% (active); under `COc1cccc(-c2nc3sccn3c2-c2ccnc(NCCCNS(=O)(=O)c3ccccc3)c2)c1`, -12.4% (active). Take `NNc1ncnc2nc[nH]c12`: the growth is 35.3%. On to `Nc1nc(Nc2ccccc2)n[nH]1`, for which the growth was 97.7%. As for `S=c1[nH]cccc1-c1nnc2n1Nc1nc3ccccc3cc1CS2`, the growth was 105%. In the case of `NC(=S)N/N=C/c1ccc(Cl)cc1`, the growth is 103%. As to `COc1ccc(NC(=S)N/N=C/c2ccccc2SSCCC(=O)OC[C@H]2O[C@H](O)[C@H](O)[C@@H](O)[C@@H]2O)cc1`, the growth is 75.1%. On to `C=CC(=O)Nc1cccc(Nc2nc(SC)nc(-c3cccc([N+](=O)[O-])c3)c2C#N)c1`, for which the growth was 63.4%. As to `O=C(Cn1c2ccccc2c2ccncc21)N/N=C/c1c[nH]c2ccccc12`, the growth is 74.5%. Regarding `C=C1CC2(OC1=O)C(=O)N(CCCCCCCN1C(=O)C3(CC(=C)C(=O)O3)c3ccccc31)c1ccccc12` (stereo unspecified), the growth was 11.7%.

Consider `COc1ccc(CCN2C(=O)/C(=C/c3ccc(C4Oc5ccccc5C5CC(c6cccc(OC)c6)=NN54)cc3)SC2=S)cc1` (stereo unspecified), for which the growth was 99.5%. With `CCCCN(CC)CCCCCCCCCCN1CCCc2cc(OC)ccc21`, the growth is -54% (active). Under `O=C(NCc1ccc(Cn2c(=O)sn(-c3ccccc3)c2=O)cc1)OCc1ccc2cccc(O)c2n1` stands -56.8% (active). As to `OCCN1CCN(c2nc(Nc3ccc(-c4nc5ccccc5[nH]4)cc3)c3cn[nH]c3n2)CC1`, the growth is -65.8% (active).

`Cn1cc(-c2cc3ncnc(Nc4ccc(CC(=O)Nc5cc(C(C)(C)C)nn5C)cc4)c3s2)cn1`: the growth was 63.4%. In the case of `CN(C)Cc1cccs1`, the growth was 104%. Under `C/C(=C\c1ccc2ccccc2c1)[N+](=O)[O-]` stands -25.7% (active). `Cn1c(=O)cc2c3c(c(NCCCO)ccc31)C(=O)c1ccccc1-2`: the growth is 50.8%. In the case of `O=C(O)CCCN1C(=O)NC2(C1=O)c1ccccc1-c1ccccc12`, the growth is 101%.

Consider `CCc1ccc(OCc2ccccc2C(=O)Nc2ccc3nc(C)cc(N)c3c2)cc1`, for which the growth was -75.9% (active). Under `CC(=O)c1cc(O)ccc1O` stands 62.1%; under `Cn1c(N2NC(=O)C(N=Nc3ccc(S(N)(=O)=O)cc3)C2=O)nc(-c2ccco2)c(C#N)c1=O` (stereo unspecified), -41.4% (active).

Consider `CC(=O)c1ccc2c(ccc3ccccc32)c1`, for which the growth is 90.6%.

In the case of `Cc1cc(N2CCCCCC2)nc(NC2CCCC(Nc3ccnc4cc(Cl)ccc34)C2)n1` (stereo unspecified), the growth is -71.3% (active). On to `CC1(C)CC[C@]2(CO)CC[C@]3(C)[C@H](CC[C@@H]4[C@@]5(C)CCCNC(C)(C)[C@@H]5CC[C@]43C)[C@H]2[C@H]1O`, for which the growth was 57.8%. As for `CCOC(=O)c1cn2ncnc(Oc3ccc(NC(=O)NC4CC4)c(F)c3)c2c1C`, the growth is 70.9%. `O=C1OCC2=C1C(c1ccc(Cl)c(Cl)c1)c1cc3c(cc1N2CCO)CCC3` (stereo unspecified): the growth is -13.1% (active).

As to `O=[N+]([O-])c1ccc(-c2nc(Cl)c3c(n2)CCCC3)o1`, the growth is 93.8%. Take `CN(C)CCOC(=O)Nc1nc2ccc(Sc3ccccc3)cc2[nH]1`: the growth was -6.29% (active). Take `COc1ccc(/C(=C\c2ccc3c(c2)OCO3)C(=O)Nc2nc3ccc(F)cc3s2)cc1OC`: the growth is 93%. With `CCN(CC)S(=O)(=O)c1ccc(O)c(NC(=O)c2[nH]c(C)c(C(C)=O)c2CCc2ccc(Cl)cc2)c1`, the growth was 39.6%. As to `CCCCc1ccc(Nc2nnc(SCC(=O)NC(=O)NCC)s2)cc1`, the growth is 95.2%. Consider `Nc1ccc2c(c1)Cc1cc(N)c(N)cc1-2`, for which the growth is 78.1%. For the compound `C/C(=N/Nc1nc2ccccc2n1C)c1ccccn1`, the growth is -19% (active).

For the compound `COc1ccc(-c2nc(C#N)c(NCC(c3ccco3)N3CCCC3)o2)cc1` (stereo unspecified), the growth was -14.1% (active). On to `O=C1Nc2ccccc2C12Nc1cc(Cl)ccc1S2` (stereo unspecified), for which the growth was 71.6%.

As to `CN(C)CCNc1nc2ccccc2c2c1c1c(n2Cc2ccccc2)-c2ccccc2C1=O`, the growth is -85% (active). Turning to `CN(C)CCC(=O)C1CC1`, the growth was 93.9%.
